Measurements from PubChem BioAssay (NCATS).
Results filed as inconclusive are left out. Active and inactive are the calls of the source. Unless noted, calls come from the whole dose curve; as a rule, active = well fitted curve in either direction with a large enough effect (not every such curve was filed as active); inconclusive = small, poorly fitted or top-dose-only effect, or another doubt; inactive = flat fitted curve, though single readings scatter.

Assays:
[1] = target: Lysosomal acid glucosylceramidase (Homo sapiens) (UniProt P04062); test: Glucocerebrosidase-p2 (AID 348; in the data active = potency below about 10 µM; note: potency is the fitted concentration of half-maximal effect); details: purified GBA, blue fluorogenic substrate, 40 min
Chain of Lysosomal acid glucosylceramidase (Homo sapiens) (P04062 whole entry, looked up): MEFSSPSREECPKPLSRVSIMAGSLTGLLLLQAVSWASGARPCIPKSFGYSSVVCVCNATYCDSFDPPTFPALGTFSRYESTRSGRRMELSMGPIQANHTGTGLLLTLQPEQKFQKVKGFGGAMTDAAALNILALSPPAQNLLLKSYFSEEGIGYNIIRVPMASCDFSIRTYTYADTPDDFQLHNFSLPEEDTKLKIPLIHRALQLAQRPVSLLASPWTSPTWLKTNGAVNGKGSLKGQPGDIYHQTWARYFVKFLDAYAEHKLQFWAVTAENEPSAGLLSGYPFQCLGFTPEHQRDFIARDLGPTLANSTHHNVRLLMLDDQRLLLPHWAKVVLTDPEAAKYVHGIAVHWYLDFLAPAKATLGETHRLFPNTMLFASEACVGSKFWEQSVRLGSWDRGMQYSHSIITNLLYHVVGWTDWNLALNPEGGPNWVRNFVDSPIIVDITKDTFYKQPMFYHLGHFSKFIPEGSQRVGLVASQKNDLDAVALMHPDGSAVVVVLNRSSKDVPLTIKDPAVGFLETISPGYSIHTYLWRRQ
Method in brief: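 Compounds titrated from 0.6 nM upwards against 0.2 nM enzyme in pH 5.9 citric acid/KH2PO4, taurocholate, tween-20; blue fluorogenic substrate 80 uM, 40 min room temperature, stopped and read Ex 365/Em 440 for AC50.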

[2] = AP1 Signaling Pathway (AID 357); details: ME-180 AP-1-bla reporter, EGF-induced, beta-lactamase ratio, 5 h; at 7.69 µM (top of the series) unless noted;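 note: ME-180 reporter cells stimulated with EGF at its EC50 level; % is set by controls: 0 for no effect and ±100 for the full control effect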
Method in brief: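 AP-1-bla ME-180 cells, Opti-MEM + 0.5% dialyzed FBS, plated overnight 37 °C. Cpd titration + EC50 EGF, 5 h 37 °C. CCF4 2.5 h RT; ex 405, em 460/530 ratio → %activity, AC50.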

[3] = target: Cytochrome P450 1A2 (Homo sapiens) (UniProt P05177); test: p450-cyp1a2 (AID 410; calls by dose curve; note: potency is the fitted concentration of half-maximal effect;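 for activity change, negative = inhibition: -100% = full effect of reference inhibitor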); details: recombinant CYP1A2, luciferin-ME demethylation, luminescence; series mostly up to 11.4 µM
Chain of Cytochrome P450 1A2 (Homo sapiens) (P05177 whole entry, looked up): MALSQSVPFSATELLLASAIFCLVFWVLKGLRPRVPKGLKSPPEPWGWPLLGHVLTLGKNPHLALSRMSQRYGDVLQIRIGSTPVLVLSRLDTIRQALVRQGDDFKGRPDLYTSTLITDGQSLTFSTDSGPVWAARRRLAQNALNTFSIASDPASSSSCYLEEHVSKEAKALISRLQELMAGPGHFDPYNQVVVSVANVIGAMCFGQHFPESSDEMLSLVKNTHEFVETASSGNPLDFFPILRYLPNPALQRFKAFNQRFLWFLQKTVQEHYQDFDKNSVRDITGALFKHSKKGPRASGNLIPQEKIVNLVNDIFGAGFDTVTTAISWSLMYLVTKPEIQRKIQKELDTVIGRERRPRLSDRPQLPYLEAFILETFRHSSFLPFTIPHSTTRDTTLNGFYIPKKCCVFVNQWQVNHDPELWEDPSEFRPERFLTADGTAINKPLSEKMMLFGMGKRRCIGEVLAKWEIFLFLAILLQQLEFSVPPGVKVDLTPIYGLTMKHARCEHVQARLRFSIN
Method in brief: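 Human CYP1A2 (20nM) demethylated Luciferin-ME at its Km (100uM) in 100mM KPO4. After 10 min compound preincubation, NADPH regeneration ran the reaction 60 min at room temperature. Luciferin was read by luminescence, normalized to 57 uM furafylline.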

[4] = NFAT Signaling Pathway (AID 444); details: Jurkat NFAT-bla M1, carbachol, beta-lactamase ratio, 5 h; at 7.69 µM (top of the series) unless noted;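 note: carbachol stimulus at about its EC50 of 1 µM final; % is set by controls: 0 for no effect and ±100 for the full control effect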
Method in brief: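 Jurkat cells with NFAT-driven β-lactamase reporter and co-expressed M1 receptor, stimulated with carbachol (final 1 uM, ~EC50), compound titration, 5 h at 37 °C. CCF4 loaded 1 h at RT; 460/530 nm ratio gave %activity and AC50.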

[5] = Stat Signaling Pathway (AID 446); details: ME-180 SIE beta-lactamase reporter, IL-6 stimulated, 5 h; at 7.69 µM (top of the series) unless noted;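 note: ME-180 cervical cancer cells given 40 pM IL-6 alongside compound; SIE-controlled beta-lactamase reporter measured as 460/530 nm FRET emission ratio; % is set by controls: 0 for no effect and ±100 for the full control effect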
Method in brief: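 ME-180 cells carrying a SIE-driven beta-lactamase reporter are stimulated with 40 pM IL-6 for 5 h at 37C in the presence of compound. The 460/530 nm FRET substrate ratio is read after 2.5 h at RT. Data are normalised to 300 pM IL-6 and to 125 nM JAK inhibitor controls.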

[6] = target: Glucocorticoid receptor (Homo sapiens) (UniProt P04150); test: GR-GFP Redistribution (AID 450;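 active = compounds whose dose series gives a full or clear partial fitted curve of increased nuclear translocation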; note: potency is the fitted concentration of half-maximal effect); details: U2OS GR-GFP nuclear translocation, laser cytometry, 2 h
Chain of Glucocorticoid receptor (Homo sapiens) (P04150 whole entry, looked up, the tested form may be a part): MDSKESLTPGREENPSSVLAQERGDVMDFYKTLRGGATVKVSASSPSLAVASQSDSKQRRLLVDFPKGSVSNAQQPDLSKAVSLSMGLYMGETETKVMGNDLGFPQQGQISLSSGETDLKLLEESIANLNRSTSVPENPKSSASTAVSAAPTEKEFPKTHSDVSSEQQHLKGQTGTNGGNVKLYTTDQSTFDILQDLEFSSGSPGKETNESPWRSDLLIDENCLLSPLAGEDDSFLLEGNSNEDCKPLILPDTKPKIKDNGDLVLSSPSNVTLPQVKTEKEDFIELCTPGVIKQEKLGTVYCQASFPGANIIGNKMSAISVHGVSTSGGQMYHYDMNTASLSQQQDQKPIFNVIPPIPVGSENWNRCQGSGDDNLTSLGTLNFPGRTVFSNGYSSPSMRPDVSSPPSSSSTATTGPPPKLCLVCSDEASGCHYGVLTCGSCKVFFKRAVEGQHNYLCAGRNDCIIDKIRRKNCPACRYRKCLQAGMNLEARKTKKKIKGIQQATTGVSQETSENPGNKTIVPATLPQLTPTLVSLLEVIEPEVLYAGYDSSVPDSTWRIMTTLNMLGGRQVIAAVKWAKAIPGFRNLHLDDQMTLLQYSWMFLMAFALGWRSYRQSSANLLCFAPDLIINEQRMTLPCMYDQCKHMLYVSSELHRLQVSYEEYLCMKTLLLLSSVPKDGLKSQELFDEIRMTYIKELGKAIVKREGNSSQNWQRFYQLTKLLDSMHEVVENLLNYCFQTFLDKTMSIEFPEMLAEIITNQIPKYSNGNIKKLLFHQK

[7] = target: Glucocorticoid receptor (Homo sapiens) (UniProt P04150); test: GR-EFC Redistribution (AID 451; calls by dose curve; note: potency is the fitted concentration of half-maximal effect); details: CHO-K1 GR-EFC translocation, beta-gal luminescence, 2 h
Method in brief: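 CHO-K1 cells expressing nuclear EA and GR-ED fragments of b-gal; compounds titrated up to 46 uM final, 2 h at 37 C. GR nuclear translocation read as complemented b-gal luminescence after 1 h RT detection.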

[8] = target: Mitogen-activated protein kinase 10 (Mus musculus) (UniProt Q61831); test: JNK3 AlphaScreen Assay (AID 530); details: JNK3 lysate, c-Jun phosphorylation; series mostly up to 57.1 µM;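 note: kinase came from lysate of stimulated human HepG2 cells; signal reports phosphorylation of biotinylated GST-cJun 1-79 at Ser73 with 10 µM ATP; % is set by controls: 0 for no effect and ±100 for the full control effect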
Method in brief: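 qHTS format: compounds tested as titrations against IL-1beta/TNF-alpha-activated HepG2 lysate JNK3 with biotin-GST-cJun substrate and 10 uM ATP at room temperature. Loss of anti-phospho-cJun AlphaScreen signal indicates inhibition.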

[9] = tested on: HIV-1 nucleocapsid protein NCp7 (binding to TG oligonucleotide); test: HIV Nucleocapsid (AID 346; call rule not given here;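 note: potency is the fitted concentration of half-maximal effect; potency is for inhibitors that block NC binding and lower polarization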); details: HIV-1 NC / fluorescein-TGTGTGTG probe, fluorescence polarization
Method in brief: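 Reagents dispensed (10 nM TG4xF, 100 nM HIV-1 NC), plates spun, compounds pin-transferred, then incubated 1 hr at room temperature before FP imaging. Buffer: Hepes pH 7.5, 250mM NaCl, 1uM ZnCl2, 100 uM TCEP, 5 mM 2-mercaptoethanol.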

[10] = target: 3',5'-cyclic-AMP phosphodiesterase 4B (Homo sapiens) (UniProt Q07343); test: qHTS Assay for Inhibitors of PDE-IV (AID 607; active = well fitted activation curve with a large enough effect in the main read-out, with a control signal flat, not every such curve was filed as active; note: % of control where 0% means no effect); details: HEK293 ACTOne CNG channel cells, membrane potential fluorescence; series mostly up to 22.9 µM
Chain of 3',5'-cyclic-AMP phosphodiesterase 4B (Homo sapiens) (Q07343 whole entry, looked up): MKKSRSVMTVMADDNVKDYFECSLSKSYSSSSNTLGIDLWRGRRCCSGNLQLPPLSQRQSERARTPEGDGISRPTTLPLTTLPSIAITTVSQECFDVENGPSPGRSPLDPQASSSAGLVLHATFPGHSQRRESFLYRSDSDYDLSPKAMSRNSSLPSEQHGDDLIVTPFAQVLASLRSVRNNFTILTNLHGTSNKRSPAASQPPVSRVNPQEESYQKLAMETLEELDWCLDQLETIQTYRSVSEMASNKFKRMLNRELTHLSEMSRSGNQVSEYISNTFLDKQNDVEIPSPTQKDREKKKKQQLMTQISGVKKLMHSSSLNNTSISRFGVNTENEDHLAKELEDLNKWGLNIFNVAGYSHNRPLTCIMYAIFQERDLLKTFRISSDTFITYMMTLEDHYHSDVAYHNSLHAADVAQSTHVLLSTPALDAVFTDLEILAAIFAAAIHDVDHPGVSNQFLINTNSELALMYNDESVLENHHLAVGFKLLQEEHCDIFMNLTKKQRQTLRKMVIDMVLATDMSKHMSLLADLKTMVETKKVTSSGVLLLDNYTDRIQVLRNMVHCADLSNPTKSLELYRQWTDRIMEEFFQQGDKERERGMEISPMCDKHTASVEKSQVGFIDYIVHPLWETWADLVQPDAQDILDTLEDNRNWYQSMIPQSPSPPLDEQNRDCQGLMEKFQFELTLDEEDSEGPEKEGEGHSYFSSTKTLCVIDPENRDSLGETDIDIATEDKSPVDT
Method in brief: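 HEK293 ACTOne cells with CNG channel (1000/well), endogenous PDE4; membrane potential dye, compounds up to 22.9 uM final. Fluorescence Ex 535/Em 590; RO 20-1724 (100 uM final) as reference.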

[11] = target: Cytochrome P450 3A4 (Homo sapiens) (UniProt P08684); test: qHTS Assay for Activators of Cytochrome P450 3A4 (AID 885; active = well fitted curve in the direction sought with a large enough effect; an effect the other way counts as inactive or inconclusive; note: nearly all actives have a fitted effect of over 65% in size); details: recombinant CYP3A4, Luciferin-PPXE luminescence, 60 min; series mostly up to 57.1 µM
Chain of Cytochrome P450 3A4 (Homo sapiens) (P08684 whole entry, looked up): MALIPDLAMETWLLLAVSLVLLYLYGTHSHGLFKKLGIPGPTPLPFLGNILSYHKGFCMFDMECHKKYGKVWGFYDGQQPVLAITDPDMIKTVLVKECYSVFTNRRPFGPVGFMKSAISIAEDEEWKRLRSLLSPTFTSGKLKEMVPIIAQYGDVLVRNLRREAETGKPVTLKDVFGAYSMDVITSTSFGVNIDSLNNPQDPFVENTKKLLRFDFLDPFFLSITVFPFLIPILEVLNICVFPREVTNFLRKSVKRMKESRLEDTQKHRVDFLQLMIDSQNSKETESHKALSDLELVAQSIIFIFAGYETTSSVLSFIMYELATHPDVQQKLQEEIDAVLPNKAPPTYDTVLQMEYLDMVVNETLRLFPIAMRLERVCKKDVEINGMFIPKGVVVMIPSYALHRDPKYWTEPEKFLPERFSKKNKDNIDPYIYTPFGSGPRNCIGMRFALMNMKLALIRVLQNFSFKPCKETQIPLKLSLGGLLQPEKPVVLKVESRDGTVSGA
Method in brief: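 Human CYP3A4 (20 nM) with Luciferin-PPXE at 25 uM (its KM) in 200 mM KPO4; 10 min compound preincubation, then NADPH regeneration and 60 min reaction at RT. Luciferin read by luminescence; normalized to 57 uM ketoconazole full inhibition.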

[12] = target: Cytochrome P450 2D6 (Homo sapiens) (UniProt P10635); test: qHTS Assay for Inhibitors and Substrates of Cytochrome P450 2D6 (AID 891; active = well fitted curve in the direction sought with a large enough effect; an effect the other way counts as inactive or inconclusive; note: potency is the fitted concentration of half-maximal effect; nearly all actives have a fitted effect of over 60% in size); details: recombinant CYP2D6, luciferin-ME EGE luminescence; series mostly up to 11.4 µM
Chain of Cytochrome P450 2D6 (Homo sapiens) (P10635 whole entry, looked up): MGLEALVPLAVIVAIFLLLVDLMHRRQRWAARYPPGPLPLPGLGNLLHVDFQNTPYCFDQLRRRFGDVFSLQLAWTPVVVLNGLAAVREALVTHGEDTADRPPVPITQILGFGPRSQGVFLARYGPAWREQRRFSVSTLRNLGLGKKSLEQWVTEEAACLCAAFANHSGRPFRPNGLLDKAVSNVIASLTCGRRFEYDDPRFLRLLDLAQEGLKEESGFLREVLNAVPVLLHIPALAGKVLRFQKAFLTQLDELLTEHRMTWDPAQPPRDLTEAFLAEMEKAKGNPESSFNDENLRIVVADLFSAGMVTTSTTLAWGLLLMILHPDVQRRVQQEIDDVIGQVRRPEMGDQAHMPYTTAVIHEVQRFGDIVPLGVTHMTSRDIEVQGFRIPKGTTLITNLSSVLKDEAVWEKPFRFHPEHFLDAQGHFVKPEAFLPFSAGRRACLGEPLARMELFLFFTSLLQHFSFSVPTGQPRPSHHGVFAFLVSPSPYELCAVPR
Method in brief: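 Human CYP2D6 (5 nM) with 30 uM Luciferin-ME EGE (at Km) in 100 mM KPO4, compound preincubated 10 min, then NADPH regeneration system for 60 min at room temperature. Luciferin read by luminescence; normalized to 1.43 uM quinidine.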

N[C@H](Cc1ccc2oc3cc(=O)c4ccccc4c-3nc2c1)C(=O)O
active: Potency [3] 1.26 µM
inactive: Potency [1] > 11.4 µM | activity change, negative = inhibition [2] 25.4% | activity change, negative = inhibition [4] -17.2% | activity, negative = inhibition [5] 7.75% | Potency [6] > 46 µM | Potency [7] > 9.22 µM | activity change, negative = inhibition [8] 0.331% [at 11.4 µM]

Cc1cccc(CNc2ccnc(-c3ccccc3CN(C)C)n2)c1
inactive: Potency [9] > 20 µM

CS(=O)(=O)N1CCC2(CC1)CN(C(=O)Nc1cccc(C#N)c1)C2
inactive: Potency [9] > 20 µM

N#Cc1cccc(NC(=O)N2CCCC3(CCN(C(=O)Oc4ccccc4)CC3)C2)c1
active: Potency [3] 15.8 µM
inactive: Potency [9] > 20 µM | Potency [1] > 11.4 µM | activity change, negative = inhibition [2] -22.4% | activity, negative = inhibition [5] -12.1% | Potency [7] > 46 µM | Potency [8] | outcome [10] | Potency [11]

O=C(Nc1ccccc1)N1CCC2(CC1)CCN(C(=O)c1cccc(F)c1)CC2
inactive: Potency [9] > 20 µM

N[C@H](Cc1ccccc1)c1nn[nH]n1
inactive: Potency [1] > 11.4 µM | activity change, negative = inhibition [2] 11.1% | activity change, negative = inhibition [4] 1.74% | activity, negative = inhibition [5] -5.07% | Potency [6] > 46 µM | Potency [7] > 9.22 µM | activity change, negative = inhibition [8] 5.89% [at 11.4 µM]
active: Potency [3] 10 µM

COc1ccccc1CN1CCCC2(CCN(C(=O)Oc3ccccc3)CC2)C1
inactive: Potency [9] > 20 µM | Potency [1] > 11.4 µM | activity change, negative = inhibition [2] 3.33% | activity, negative = inhibition [5] 1.52% | Potency [7] > 46 µM | Potency [8] | outcome [10] | Potency [11]
active: Potency [12] 3.98 µM

COc1ccc(CNc2ncnc3ccc(-c4ccc(N(C)C)cc4)cc23)c(OC)c1
inactive: Potency [9] > 20 µM

CN1C[C@H](C(=O)N[C@@]2(C)O[C@@]3(O)[C@H]4CCCN4C(=O)[C@@H](Cc4ccccc4)N3C2=O)C=C2c3cccc4[nH]cc(c34)C[C@@H]21
inactive: Potency [1] > 11.4 µM | activity change, negative = inhibition [2] 2.32% | activity change, negative = inhibition [4] -0.805% | activity, negative = inhibition [5] 0.776% | Potency [6] > 46 µM | Potency [7] > 9.22 µM | activity change, negative = inhibition [8] -2.44% [at 11.4 µM] | outcome [10]
active: Potency [3] 3.16 µM

c1ccc(CCN2CCCCCC2)nc1
inactive: Potency [1] > 11.4 µM | activity change, negative = inhibition [2] -1.84% | Potency [3] | activity change, negative = inhibition [4] -10.4% | activity, negative = inhibition [5] 3.27% | Potency [6] > 46 µM | Potency [7] > 9.22 µM | activity change, negative = inhibition [8] 4.35% [at 11.4 µM]

O=c1c(-c2cccc(F)c2)nc2cncnc2n1Cc1ccc(F)cc1
inactive: Potency [9] > 20 µM

COc1ccccc1-c1nc(N(C)Cc2ccco2)c2ccccc2n1
inactive: Potency [9] > 20 µM

N#Cc1ccc(CN2CCCC3(CCN(C(=O)c4cnccn4)CC3)C2)cc1
inactive: Potency [9] > 20 µM

CN(C)C(=O)c1ccc(-c2cncnc2N(C)Cc2ccco2)cc1
inactive: Potency [9] > 20 µM

CN(C)c1ccc(-c2nccc(Nc3ccc(F)cc3)n2)cc1
inactive: Potency [9] > 20 µM
